From PubChem BioAssay (NCI) come the findings set out here.

The panel holds about 83,000 compounds, 20% with a hit somewhere; the sample as a whole holds those more often.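 The endpoint reported here, percent growth, reads 100 for growth as untreated, 0 for no net growth and -100 for all cells dead.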 Unmarked numbers belong to inactive results. Active and inactive are the calls of the source. Rule for the calls: active = growth percent below 10; inactive = the rest.

Test in all cases: NCI-60 one-dose screen, 48 h (100 = growth as untreated, 0 = no growth, -100 = all killed)
Holding throughout (settings): 10 µM unless noted

For assay [1], the system named is SN12C renal.
In assay [2] the test system is UO-31 renal.
Assay [3] deals with TK-10 renal.
The subject of assay [4] is ACHN renal.
Assay [5] has as its system CAKI-1 renal.
In assay [6] the test system is A498 renal.
Assay [7] deals with CCRF-CEM leukemia.
The subject of assay [8] is SK-MEL-2 melanoma.
Assay [9] concerns MOLT-4 leukemia.

Take `CSc1nc(NCCCNc2ccnc3cc(Cl)ccc23)cc(-c2ccccc2)n1`: the growth in assay [1] is 79.5%; in [2], 42.3%; in assay [3], 75.7%; in assay [4], 92.2%; in [5] it was 54.1%; in [6], 40.2%. In addition, in [7], the growth is 47%.

In the case of `CC(=O)OCC1OC(OC2=C(CC=C(Cl)Cl)C(=O)c3ccccc3C2=O)C(OC(C)=O)C(OC(C)=O)C1OC(C)=O` (stereo not given), the growth is 61.3% in assay [8]; 85.8% in assay [1]; 69.3% in assay [2]; 117% in assay [3]; 59.9% in [4]; 75.4% in [6]. Further, the growth in assay [7] was -19.3% (active); in assay [9], -21.1% (active).

As for `COC(=O)C12C3C(=O)N(c4ccc(OC)cc4)C(=O)C3C(c3cn(-c4ccccc4)nc3C)N1[C@H](c1cn(-c3ccccc3)nc1C)[C@@H]1C(=O)N(c3ccc(OC)cc3)C(=O)[C@@H]12` (stereo not given in full), the growth in assay [8] is 107%; in assay [1] it was 104%; in assay [2], 97.1%; in [3], 96.5%; in assay [4] it was 101%; in [5], 91.7%. The growth is 89.4% in [6] and 81.8% in assay [9].

For the compound `O=c1c2cccc3c(Nc4ccccn4)ccc(c32)c2nc3ccccc3n12`, the growth in assay [8] is 80.5%; in assay [1], 71.7%; in [2], 46.6%; in [3], 65.8%; in [5], 51.8%; in assay [6], 92.3%. Further, the results for the growth in assay [7] and in [9] were 51.8% and 61.8%, respectively.

`Cc1cc(Nc2nc(N3CCNCC3)nc3ccccc23)n[nH]1`: the growth in assay [8] is 53.6%; in [1] it was 76.1%; in assay [2] it was 64.3%; in assay [3] it was 60.5%; in [4] it was 41.5%; in assay [6], 45.3%. The results for the growth in assay [7] and in assay [9] were 108% and 101%, respectively.

Take `CCOC(=O)CC(C)=N`: the growth in assay [8] is 111%; in assay [1], 103%; in assay [2] it was 98.5%; in assay [4] it was 109%; in assay [5], 111%; in [7], 118%. Further, the growth in assay [9] was 106%.

For `COc1cc(C2CC(=O)c3c(C)nn(-c4nc5ccccc5[nH]4)c3C2)cc(OC)c1OC` (stereo not given), the growth in assay [8] was 91.2%; in assay [1], 75.9%; in [2] it was 91.1%; in assay [3], 45.3%; in assay [4], 59.1%; in assay [5], 101%. Further, the values for the growth in assay [6] and in assay [9] were 56.5% and 102%, respectively.

Take `Cc1csc2ccc(Cl)cc12`: the growth in assay [8] is 99.7%; in assay [1], 93.1%; in assay [2] it was 81.6%; in assay [3] it was 99.4%; in assay [4], 95.5%; in assay [5] it was 96.9%. Further, the values for the growth in [6] and in [9] were 119% and 112%, respectively.

For the compound `CCCCCCCCCCCCCCCC[N+]1(CC)CCCC1`, the growth in [8] was -59.2% (active); in [1] it was -16.7% (active); in assay [2], 38.3%; in [3], -59.1% (active); in [4] it was 9.99% (active); in assay [5], -41.8% (active). The growth is -9.64% (active) in assay [6] and -67.3% (active) in assay [9].

Turning to `COc1ccc(/C=C2\N=C3Sc4cc(Cl)ccc4C(=O)N3C2=O)cc1`, the growth in assay [1] is 96.3%; in [2], 65%; in assay [3], 107%; in assay [4], 92.1%; in [5] it was 73.8%; in assay [6] it was 108%. The growth in assay [7] was 93.4%; in [9] it was 93.6%.

Take `O=C(/C=C/c1ccc(Cl)cc1)/C=C/c1cc2ccccc2[nH]c1=O`: the growth in assay [8] is 98.2%; in [1], 62.8%; in assay [2], 63.9%; in assay [3], 119%; in assay [5], 108%; in [6], 94.7%. Further, the figures for the growth in assay [7] and in assay [9] were 2.35% (active) and 15.7%, respectively.

Consider `COc1cccc(NC(=O)c2sc3nc4c(cc3c2N)CN(Cc2ccccc2)CC4)c1`, for which the growth in assay [8] was 66.8%; in assay [1], 74%; in [2], 42.9%; in assay [3] it was 79.7%; in assay [4], 54%; in [6], 42.8%. The growth in assay [7] was 60.9%; in [9] it was 65.1%.

Consider `CN(C)CC(=O)Nc1ccc(Cn2nnc3c2C(=O)c2nnn(Cc4ccc(NC(=O)CN(C)C)cc4)c2C3=O)cc1`, for which the growth is -47.3% (active) in assay [1]; -20.6% (active) in assay [2]; -14.2% (active) in [3]; -15.9% (active) in assay [4]; 41.9% in assay [5]; -91.3% (active) in [6]. In addition, the growth in [7] was -32.9% (active).

For `COc1cc(C2CC(=O)Nc3c2c(C)nn3-c2nc3ccccc3[nH]2)cc(OC)c1OC` (stereo not given), the growth in [8] is 106%; in [1], 91.3%; in assay [2], 96.8%; in [3], 109%; in assay [4], 102%; in assay [5], 114%. Besides, the growth was 78.2% in [6] and -42.5% (active) in assay [9].

On to `Cc1ccc(S(=O)(=O)N(CCc2ccc(Cl)cc2)S(=O)(=O)c2ccc(C)cc2)cc1`, for which the growth in [8] is 75.3%; in assay [1] it was 105%; in assay [2], 70%; in [3], 83.9%; in assay [4], 95.2%; in assay [6] it was 115%. For the same compound, the growth was 83.7% in assay [7] and 66.5% in assay [9].

Consider `CN1CCCCC1CCN1c2ccccc2Sc2ccc(Br)cc21` (stereo not given), for which the growth in assay [8] was 69.5%; in [1] it was 73.3%; in [2], 32.9%; in [3], 72.3%; in [5], 55.6%; in assay [6] it was 66.7%. Moreover, the growth in assay [7] is 32.6%; in [9], 30.3%.
